This passage reports enrichment ratio results from a collection of fitness landscapes (doi:10.1126/science.1257360).

Whole data set: some 140,000 sequences, median “enrichment ratio after two sorts for PhoP signalling” near 0, cut for the highest 2% near 11. What follows is part of a selection rich in the highest values, with near analogues and random picks from the rest. Some results are limits rather than exact numbers.

B1: PhoQ; a variant is named by its letters at X, in order, P23837 (parent)
chain: MKKLLRLFFPLSLRVRFLLATAAVVLVLSLAYGMVALIGYSVSFDKTTFRLLRGESNLFYTLAKWENNKLHVELPENIDKQSPTMTLIYDENGQLLWAQRDVPWLMKMIQPDWLKSNGFHEIEADVNDTSLLLSGDHSIQQQLQEVREDDDDAEMTHSVAVNVYPATSRMPKLTIVVVDTIPVELKSSYMVWSWFIYVLSANLLLVIPLLWVAAWWSLRPIEALAKEVRELEEHNRELLNPATTRELTSLVRNLNRLLKSERERYDKYRTTLTDLTHSLKTPLXXLQXXLRSLRSEKMSVSDAEPVMLEQISRISQQIGYYLHRASMRGGTLLSRELHPVAPLLDNLTSALNKVYQRKGVNISLDISPEISFVGEQNDFVEVMGNVLDNACKYCLEFVEISARQTDEHLYIVVEDDGPGIPLSKREVIFDRGQRVDTLRPGQGVGLAVAREITEQYEGKIVAGESMLGGARMEVIFGRQHSAPKDE

In this experiment the parent is B1. The experiment in a line: enrichment ratio after two sorts for PhoP signalling (ratio (wild type AVST 3.29)); higher = more functional. The note with it: with PhoP (E. coli).
In the case of YFRP, the enrichment ratio was ≤ 0.25.

For IDDH, the enrichment ratio is ≤ 0.25.

As for FGMW, the enrichment ratio is ≤ 0.25.

Take FGMD: the enrichment ratio was ≤ 0.25.

Take FGMS: the enrichment ratio was 0.618.

Regarding FGMG, the enrichment ratio is 0.824.

As for FGMI, the enrichment ratio turned out to be 11.8.

As for FGMQ, the enrichment ratio was 21.1.

On to FGMV, for which the enrichment ratio worked out at 16.7.

For the variant FGGG, the enrichment ratio is ≤ 0.25.

Regarding FGGQ, the enrichment ratio is 3.04.

Regarding YKMH, the enrichment ratio was ≤ 0.25.

Consider HWMV, for which the enrichment ratio was ≤ 0.25.

As for RAPQ, the enrichment ratio is ≤ 0.25.

On to ATVM, for which the enrichment ratio is 6.8.

For STPC, the enrichment ratio was ≤ 0.25.

For the variant MGVA, the enrichment ratio was ≤ 0.25.

Take TGYF: the enrichment ratio came out at 1.56.

For the variant RGYF, the enrichment ratio was ≤ 0.25.

On to MGVK, for which the enrichment ratio was ≤ 0.25.

As for MGHV, the enrichment ratio was found to be 2.03.

As to MGGS, the enrichment ratio worked out at 17.9.

Regarding MGVV, the enrichment ratio is 15.6.

As for MGYF, the enrichment ratio stood at 12.2.

Take MGYV: the enrichment ratio stood at 13.4.

As for TGVV, the enrichment ratio was 0.277.

With MGWI, the enrichment ratio came out at 1.07.

For the variant MGWV, the enrichment ratio is 6.77.

MMRA: the enrichment ratio was ≤ 0.25.

DQCN: the enrichment ratio was ≤ 0.25.

For the variant MMLA, the enrichment ratio was ≤ 0.25.

For ASGS, the enrichment ratio turned out to be 3.2.

Take MGCI: the enrichment ratio stood at 5.38.

In the case of MGDI, the enrichment ratio was ≤ 0.25.

As to MGCV, the enrichment ratio was determined as 14.

In the case of MGGH, the enrichment ratio was 20.1.

For the variant MGGD, the enrichment ratio is ≤ 0.25.

MGGQ: the enrichment ratio stood at 2.83.

MGDS: the enrichment ratio is ≤ 0.25.

On to MGKI, for which the enrichment ratio was ≤ 0.25.

With MGGA, the enrichment ratio is 24.1.

With MGKH, the enrichment ratio was ≤ 0.25.

On to MGYQ, for which the enrichment ratio came out at 14.

Consider MTYQ, for which the enrichment ratio was found to be 2.5.

Turning to SGGC, the enrichment ratio worked out at 10.9.

With HITM, the enrichment ratio was ≤ 0.25.

For PRMN, the enrichment ratio was ≤ 0.25.

Take EYFG: the enrichment ratio was ≤ 0.25.

For the variant DTNW, the enrichment ratio was ≤ 0.25.

Turning to LCAW, the enrichment ratio is ≤ 0.25.

For the variant IYCG, the enrichment ratio is ≤ 0.25.

For the variant TGYS, the enrichment ratio stood at 1.45.

MGHL: the enrichment ratio was 19.3.

On to MGYK, for which the enrichment ratio is ≤ 0.25.

Turning to TGHL, the enrichment ratio was found to be 7.55.

As for MGHF, the enrichment ratio came out at 0.887.

For the variant MGYD, the enrichment ratio is ≤ 0.25.

As to MGDR, the enrichment ratio was ≤ 0.25.

Consider MGYS, for which the enrichment ratio is 12.2.

Regarding MGHI, the enrichment ratio is 19.7.

Turning to GGHL, the enrichment ratio was ≤ 0.25.

As for MGWA, the enrichment ratio was ≤ 0.25.

Consider MGYI, for which the enrichment ratio was 13.6.

In the case of EVSV, the enrichment ratio is ≤ 0.25.

Take VKDT: the enrichment ratio is ≤ 0.25.

DASS: the enrichment ratio is ≤ 0.25.

As to QDGG, the enrichment ratio is ≤ 0.25.

For TYTL, the enrichment ratio came to 15.2.

In the case of KATL, the enrichment ratio was ≤ 0.25.

Turning to TATL, the enrichment ratio is 16.3.

With GYTL, the enrichment ratio was ≤ 0.25.

Regarding TMTL, the enrichment ratio stood at 20.9.

As for KSTL, the enrichment ratio is ≤ 0.25.

For the variant TVTL, the enrichment ratio was 15.2.

Consider FSTL, for which the enrichment ratio is 4.4.

Regarding NITL, the enrichment ratio is ≤ 0.25.

For RYTL, the enrichment ratio was ≤ 0.25.

With NATL, the enrichment ratio was ≤ 0.25.

For SPTL, the enrichment ratio was ≤ 0.25.

Turning to AVIL, the enrichment ratio was determined as 1.98.

As for LGEK, the enrichment ratio was ≤ 0.25.

On to DFEL, for which the enrichment ratio is ≤ 0.25.

For FLSP, the enrichment ratio was ≤ 0.25.

Regarding RASH, the enrichment ratio was ≤ 0.25.

As for CFTL, the enrichment ratio turned out to be 15.7.

CMTL: the enrichment ratio was ≤ 0.25.

In the case of TGTL, the enrichment ratio was determined as 13.5.

In the case of NGTL, the enrichment ratio was ≤ 0.25.

Take CITL: the enrichment ratio was ≤ 0.25.

Consider GGTL, for which the enrichment ratio was found to be 5.81.

FIIG: the enrichment ratio is ≤ 0.25.

In the case of YFRE, the enrichment ratio was ≤ 0.25.

As for YALE, the enrichment ratio worked out at 14.7.

Regarding YELE, the enrichment ratio was 13.8.

In the case of YEVE, the enrichment ratio was ≤ 0.25.

For AHLE, the enrichment ratio worked out at 12.9.

Turning to HKLE, the enrichment ratio was ≤ 0.25.

As for MKLE, the enrichment ratio was ≤ 0.25.

Regarding QPLE, the enrichment ratio is ≤ 0.25.

For FTLE, the enrichment ratio came to 5.91.

AILE: the enrichment ratio stood at 2.65.

In the case of KALE, the enrichment ratio is ≤ 0.25.

Regarding TKLE, the enrichment ratio is 12.7.

Consider NHLE, for which the enrichment ratio was ≤ 0.25.

For the variant PLTV, the enrichment ratio is ≤ 0.25.

Regarding YFSG, the enrichment ratio is ≤ 0.25.

Regarding RYRE, the enrichment ratio is ≤ 0.25.

On to SNND, for which the enrichment ratio is ≤ 0.25.

As for GKDT, the enrichment ratio was ≤ 0.25.

Regarding PQNK, the enrichment ratio is ≤ 0.25.

KRMQ: the enrichment ratio is ≤ 0.25.

Turning to MEMW, the enrichment ratio is ≤ 0.25.

Consider MKMV, for which the enrichment ratio is ≤ 0.25.

Turning to ADMG, the enrichment ratio was ≤ 0.25.

Regarding MEMS, the enrichment ratio is 63.4.

Consider YYHV, for which the enrichment ratio was ≤ 0.25.

For AKMG, the enrichment ratio turned out to be 18.6.

MTHV: the enrichment ratio was ≤ 0.25.

MEMV: the enrichment ratio was found to be 14.8.

On to KKMS, for which the enrichment ratio is ≤ 0.25.

Turning to MKMS, the enrichment ratio is ≤ 0.25.

MEHV: the enrichment ratio turned out to be 14.3.

Regarding AIMG, the enrichment ratio was determined as 6.65.

VCGT: the enrichment ratio was ≤ 0.25.

Take VPIR: the enrichment ratio is ≤ 0.25.

As to IAQH, the enrichment ratio was ≤ 0.25.

On to SNQM, for which the enrichment ratio amounted to 9.41.

For RNTT, the enrichment ratio was ≤ 0.25.

NFHF: the enrichment ratio was ≤ 0.25.

Consider RATT, for which the enrichment ratio is ≤ 0.25.

In the case of RPPR, the enrichment ratio is ≤ 0.25.

QKLG: the enrichment ratio was ≤ 0.25.

With PTLR, the enrichment ratio was ≤ 0.25.

Consider NSHF, for which the enrichment ratio is ≤ 0.25.

Take MEMG: the enrichment ratio came to 12.8.

For the variant MEVG, the enrichment ratio turned out to be 4.29.

As for VEMV, the enrichment ratio is 27.4.

For VEKK, the enrichment ratio was ≤ 0.25.

With VEMG, the enrichment ratio was determined as 6.39.

As to MKMG, the enrichment ratio is ≤ 0.25.

Regarding LQGT, the enrichment ratio is ≤ 0.25.

With RYHM, the enrichment ratio was ≤ 0.25.

Regarding FHIH, the enrichment ratio is ≤ 0.25.

Consider PDKA, for which the enrichment ratio was ≤ 0.25.

For SIGW, the enrichment ratio is 11.7.

As to SVGD, the enrichment ratio was ≤ 0.25.

Turning to SVHW, the enrichment ratio is ≤ 0.25.

Consider SQGW, for which the enrichment ratio was ≤ 0.25.

Regarding SVGW, the enrichment ratio worked out at 14.4.

Turning to KYGW, the enrichment ratio is ≤ 0.25.

For the variant SCGW, the enrichment ratio amounted to 20.5.

With SYGW, the enrichment ratio was ≤ 0.25.

Take SRGW: the enrichment ratio was 2.5.
